# Reference: PubChem BioAssay AID1159580 (chemical genetic matrix, 2015)
# Screen size: about 5,500 compounds; about 2,000 (36%) were called active. About 18% were inconclusive and are not listed. Some of the results follow. A number with no mark means an inactive call. Cut-off read from the data, not from the text of the source: active = normalized growth mostly below about 0.91 (no sharp cut-off); inconclusive = no clear call, values can overlap the other calls; inactive = mostly above about 0.92.
# Assay: chemical genetic growth profiling, strain panel (AID 1159580);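 note: tested at 20 µM; growth read once vehicle control cultures reached saturation at 30 °C; 1 = growth at the plate median or of vehicle wells; lower values mean less growth of the strain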
# Conditions: growth OD
structure (smiles),measurement,setting,value
CCCCCCOc1ccccc1C(N)=O,normalized growth,"S. cerevisiae deletion strains, locus YJR043C, strain POL32, hits give low values",0.529 (active)
same,normalized growth,"S. cerevisiae deletion strains, locus YJR066W, strain TOR1, hits give low values",0.815 (active)
same,normalized growth,"S. cerevisiae deletion strains, locus YKL009W, strain mrt4, hits give low values",0.768 (active)
same,normalized growth,"S. cerevisiae deletion strains, locus YKL068W, hits give low values",0.851 (active)
same,normalized growth,"S. cerevisiae deletion strains, locus YKL085W, strain MDH1 (second series), hits give low values",0.826 (active)
same,normalized growth,"S. cerevisiae deletion strains, locus YKL085W, strain MDH1, hits give low values",0.826 (active)
same,normalized growth,"S. cerevisiae deletion strains, locus YKL160W, strain elf1, hits give low values",0.883 (active)
same,normalized growth,"S. cerevisiae deletion strains, locus YKL190W, strain CNB1, hits give low values",0.281 (active)
same,normalized growth,"S. cerevisiae deletion strains, locus YKR001C, strain vps1, hits give low values",0.678 (active)
same,normalized growth,"S. cerevisiae deletion strains, locus YKR026C, strain gcn3, hits give low values",0.948
same,normalized growth,"S. cerevisiae deletion strains, locus YKR091W, strain srl3, hits give low values",0.953
same,normalized growth,"S. cerevisiae deletion strains, locus YLL001W, strain dnm1, hits give low values",0.887 (active)
same,normalized growth,"S. cerevisiae deletion strains, locus YLL026W, hits give low values",0.877 (active)
same,normalized growth,"S. cerevisiae deletion strains, locus YLL041C, strain sdh2, hits give low values",0.94
same,normalized growth,"S. cerevisiae deletion strains, locus YLR027C, strain aat2, hits give low values",0.898 (active)
same,normalized growth,"S. cerevisiae deletion strains, locus YLR039C, strain RIC1, hits give low values",1.04
same,normalized growth,"S. cerevisiae deletion strains, locus YLR058C, strain SHM2, hits give low values",0.641 (active)
same,normalized growth,"S. cerevisiae deletion strains, locus YLR102C, strain apc9, hits give low values",0.667 (active)
same,normalized growth,"S. cerevisiae deletion strains, locus YLR113W, strain HOG1, hits give low values",0.85 (active)
same,normalized growth,"S. cerevisiae deletion strains, locus YLR221C, strain rsa3, hits give low values",0.845 (active)
same,normalized growth,"S. cerevisiae deletion strains, locus YLR258W, strain gsy2, hits give low values",0.862 (active)
same,normalized growth,"S. cerevisiae deletion strains, locus YLR262C, strain YPT6 (second series), hits give low values",1.11
same,normalized growth,"S. cerevisiae deletion strains, locus YLR262C, strain YPT6, hits give low values",0.921
same,normalized growth,"S. cerevisiae deletion strains, locus YLR268W, strain sec22, hits give low values",0.308 (active)
same,normalized growth,"S. cerevisiae deletion strains, locus YLR320W, strain mms22, hits give low values",0.59 (active)
same,normalized growth,"S. cerevisiae deletion strains, locus YLR330W, strain CHS5, hits give low values",0.355 (active)
same,normalized growth,"S. cerevisiae deletion strains, locus YLR342W, strain FKS1 (second series), hits give low values",0.366 (active)
same,normalized growth,"S. cerevisiae deletion strains, locus YLR342W, strain FKS1, hits give low values",0.859 (active)
same,normalized growth,"S. cerevisiae deletion strains, locus YLR357W, strain rsc2, hits give low values",1.07
same,normalized growth,"S. cerevisiae deletion strains, locus YLR370C, strain arc18, hits give low values",0.932
same,normalized growth,"S. cerevisiae deletion strains, locus YLR371W, strain rom2, hits give low values",0.566 (active)
same,normalized growth,"S. cerevisiae deletion strains, locus YLR384C, strain iki3, hits give low values",0.959
same,normalized growth,"S. cerevisiae deletion strains, locus YLR418C, strain cdc73, hits give low values",0.207 (active)
same,normalized growth,"S. cerevisiae deletion strains, locus YML016C, strain PPZ1, hits give low values",0.822 (active)
same,normalized growth,"S. cerevisiae deletion strains, locus YML032C, strain rad52, hits give low values",0.526 (active)
same,normalized growth,"S. cerevisiae deletion strains, locus YML120C, strain ndi1, hits give low values",0.857 (active)
same,normalized growth,"S. cerevisiae deletion strains, locus YML124C, strain tub3, hits give low values",0.725 (active)
same,normalized growth,"S. cerevisiae deletion strains, locus YMR058W, strain fet3, hits give low values",0.807 (active)
same,normalized growth,"S. cerevisiae deletion strains, locus YMR078C, strain ctf18, hits give low values",0.361 (active)
same,normalized growth,"S. cerevisiae deletion strains, locus YMR125W, strain sto1, hits give low values",0.785 (active)
same,normalized growth,"S. cerevisiae deletion strains, locus YMR129W, hits give low values",0.945
same,normalized growth,"S. cerevisiae deletion strains, locus YMR205C, strain PFK2, hits give low values",0.835 (active)
same,normalized growth,"S. cerevisiae deletion strains, locus YMR223W, strain ubp8, hits give low values",0.55 (active)
same,normalized growth,"S. cerevisiae deletion strains, locus YMR231W, strain pep5, hits give low values",0.979
same,normalized growth,"S. cerevisiae deletion strains, locus YMR307W, strain GAS1, hits give low values",0.457 (active)
same,normalized growth,"S. cerevisiae deletion strains, locus YNL067W, strain RPL9B, hits give low values",0.599 (active)
same,normalized growth,"S. cerevisiae deletion strains, locus YNL071W, strain lat1, hits give low values",0.57 (active)
same,normalized growth,"S. cerevisiae deletion strains, locus YNL153C, strain GIM3, hits give low values",0.502 (active)
same,normalized growth,"S. cerevisiae deletion strains, locus YNL183C, strain NPR1, hits give low values",0.869
same,normalized growth,"S. cerevisiae deletion strains, locus YNL209W, strain ssb2, hits give low values",0.902 (active)
same,normalized growth,"S. cerevisiae deletion strains, locus YNL233W, strain BNI4, hits give low values",0.326 (active)
same,normalized growth,"S. cerevisiae deletion strains, locus YNL248C, strain rpa49, hits give low values",0.865 (active)
same,normalized growth,"S. cerevisiae deletion strains, locus YNL250W, strain rad50, hits give low values",0.871 (active)
same,normalized growth,"S. cerevisiae deletion strains, locus YNL271C, strain bni1, hits give low values",0.696 (active)
same,normalized growth,"S. cerevisiae deletion strains, locus YNL298W, strain CLA4, hits give low values",0.778 (active)
same,normalized growth,"S. cerevisiae deletion strains, locus YNL307C, strain MCK1, hits give low values",0.0873 (active)
same,normalized growth,"S. cerevisiae deletion strains, locus YNL322C, strain KRE1 (second series), hits give low values",0.978
same,normalized growth,"S. cerevisiae deletion strains, locus YNL322C, strain KRE1, hits give low values",0.705 (active)
same,normalized growth,"S. cerevisiae deletion strains, locus YNR049C, strain mso1, hits give low values",0.942
same,normalized growth,"S. cerevisiae deletion strains, locus YNR052C, strain pop2, hits give low values",0.797 (active)
same,normalized growth,"S. cerevisiae deletion strains, locus YOL006C, strain TOP1, hits give low values",0.135 (active)
same,normalized growth,"S. cerevisiae deletion strains, locus YOL012C, strain htz1",0.5
same,normalized growth,"S. cerevisiae deletion strains, locus YOL147C, strain pex11, hits give low values",0.243 (active)
same,normalized growth,"S. cerevisiae deletion strains, locus YOR001W, strain rrp6, hits give low values",0.904
same,normalized growth,"S. cerevisiae deletion strains, locus YOR061W, strain CKA2, hits give low values",0.794 (active)
same,normalized growth,"S. cerevisiae deletion strains, locus YOR069W, strain VPS5, hits give low values",0.798 (active)
same,normalized growth,"S. cerevisiae deletion strains, locus YOR070C, strain gyp1, hits give low values",0.891 (active)
same,normalized growth,"S. cerevisiae deletion strains, locus YOR080W, strain dia2, hits give low values",0.951
same,normalized growth,"S. cerevisiae deletion strains, locus YOR083W, strain WHI5, hits give low values",0.855 (active)
same,normalized growth,"S. cerevisiae deletion strains, locus YOR106W, strain vam3, hits give low values",0.861 (active)
same,normalized growth,"S. cerevisiae deletion strains, locus YOR136W, strain idh2, hits give low values",0.719 (active)
same,normalized growth,"S. cerevisiae deletion strains, locus YOR144C, strain elg1, hits give low values",0.485 (active)
same,normalized growth,"S. cerevisiae deletion strains, locus YOR184W, strain ser1, hits give low values",0.187 (active)
same,normalized growth,"S. cerevisiae deletion strains, locus YOR231W, strain MKK1, hits give low values",0.877
same,normalized growth,"S. cerevisiae deletion strains, locus YOR265W, strain rbl2, hits give low values",0.929
same,normalized growth,"S. cerevisiae deletion strains, locus YOR270C, strain vph1, hits give low values",0.446 (active)
same,normalized growth,"S. cerevisiae deletion strains, locus YOR290C, strain snf2, hits give low values",0.87
same,normalized growth,"S. cerevisiae deletion strains, locus YOR316C, strain cot1, hits give low values",0.567 (active)
same,normalized growth,"S. cerevisiae deletion strains, locus YPL051W, strain arl3, hits give low values",0.878 (active)
same,normalized growth,"S. cerevisiae deletion strains, locus YPL078C, strain atp4, hits give low values",0.729 (active)
same,normalized growth,"S. cerevisiae deletion strains, locus YPL106C, strain sse1, hits give low values",1.01
same,normalized growth,"S. cerevisiae deletion strains, locus YPL240C, strain hsp82, hits give low values",0.945
same,normalized growth,"S. cerevisiae deletion strains, locus YPL256C, strain CLN2, hits give low values",0.864
same,normalized growth,"S. cerevisiae deletion strains, locus YPR119W, strain clb2, hits give low values",0.625 (active)
same,normalized growth,"S. cerevisiae deletion strains, locus YPR141C, strain kar3, hits give low values",0.825 (active)
same,normalized growth,"S. cerevisiae deletion strains, locus YPR163C, strain tif3, hits give low values",0.142 (active)
same,normalized growth,"S. cerevisiae deletion strains, locus YPR167C, strain met16, hits give low values",0.627 (active)
same,normalized growth,"S. cerevisiae deletion strains, strain wtn01, hits give low values",0.444 (active)
same,normalized growth,"S. cerevisiae strains, strain wild type, hits give low values",0.559 (active)
